SF1 inhibitor = SF-1 (human) inhibition | AID 525 | actives 0.55% (n = 65,000) | inhibition, % at 10 µM | Q13285 | CHO-K1 Gal4-SF-1 LBD luciferase reporter;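 active = inhibition above the mean inhibition of all tested compounds plus 3 SD, cut at about 48% in these data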
Hits are given with their value; i = inactive. The sample as a whole holds a higher share of hits than the screen did.

SMILES	SF1 inhibitor
C[C@@]1(CO)[C@H](O)CC[C@@]2(C)[C@H]1CC[C@H]1C[C@@H]3C[C@@]12CC[C@]3(O)CO	83.7
O=C(c1cc(Br)ccc1Cl)N1CCC2(CC1)OCCO2	i
COc1cccc(-c2cc(C(F)(F)F)n3nc(C(=O)N4CCC5(CC4)OCCO5)cc3n2)c1	i
OC1(c2ccc(F)cc2)CC2CCC(C1)N2Cc1nnnn1C1CCCCC1 (configuration not stated)	i
CCOP1(=S)Oc2cc3c(cc2C(C(=O)OC)(C(F)(F)F)O1)OCO3 (configuration not stated)	i
C[C@]12CCC(=O)C=C1CCC1C2CC[C@@]2(C)C1CC[C@@]2(O)CC#N (some centres not stated)	i
COC(=O)c1ccc(N2C(=O)CC(N3CCC(n4c(=O)[nH]c5ccccc54)CC3)C2=O)cc1 (configuration not stated)	53.6
CC(C)NS(=O)(=O)c1ccc(OCC(=O)N2CCN(Cc3ccccc3)CC2)c(Cl)c1	i
Cc1cccc(N2CCc3c2nc2ccccc2c3N)c1	i
CCCCn1c(O)c(C=NCCCN(CC)CC)c(=O)[nH]c1=O	i
Cc1ccc2cc3cc(C(=O)N4CCC5(CC4)OCCO5)oc3nc2c1	i
CCC(=NCC1CCCO1)c1c(O)[nH]c(=O)[nH]c1=O (configuration not stated)	i
C=CCn1c(O)c(C(C)=Nc2ccc(C(=O)OCC)cc2)c(=O)[nH]c1=O	i
O=C1C2CCN(CC2)[C@@H]1Cc1ccc2ccccc2c1O	i
COc1ccc(C2C(C(=O)N3CCC4(CC3)OCCO4)c3cc(OC)c(OC)cc3C(=O)N2C)cc1 (configuration not stated)	i
Cn1ncnc2c(=O)n(C)c(=O)nc1-2	96.5
CCCCn1c(O)c(C=NCCN2CCCCC2)c(=O)[nH]c1=O	i
CCOc1cc2[nH]c(=S)n(CCCC(=O)N3CCC4(CC3)OCCO4)c(=O)c2cc1OCC	i
C=CCOC(=O)C1=C(C)OC(N)=C(C#N)[C@@]12C(=O)N(CC(N)=O)c1ccccc12	i
CN1CCN(C(=O)COc2ccc(-c3nc4ccccc4s3)cc2)CC1	70.9
CN1C(=O)C(C2(C#N)CCCCC2)C(=O)N(C)C1=O	i
CC(C(N)=O)N1CC(c2ccccc2)CC1=O (configuration not stated)	i
Cc1c2ccncc2c(C)c2c1[nH]c1ccccc12	76.5
O=P(CN1CCN(c2ccccc2)CC1)(N1CCCCC1)N1CCCCC1	i
COCCn1cc(C(=O)N2CCC3(CC2)OCCO3)c2c3ccccc3n(C)c2c1=O	i

Screens from PubChem.
